For 26 molecules, activity, negative = inhibition and Potency results are on record in PubChem BioAssay (NCATS).

Inconclusive results are not listed. A number with no mark means an inactive call. Calls of active or inactive are those of the source. The call rests on the fitted dose curve; in most records, active means well fitted inhibition curve with a large enough effect; inconclusive means small, poorly fitted or top-dose-only effect; inactive means flat fitted curve, though single readings scatter.

Assay [1] is described as follows: qHTS profiling for inhibitors of Plasmodium falciparum proliferation (AID 504749).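 On activity, negative = inhibition: 0% = DMSO vehicle and full inhibition = artemisinin control.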 On all read-outs here: nearly all actives have a fitted effect of over 60% in size. The conditions noted are these: P. falciparum in erythrocytes, SYBR Green DNA, 72 h; for activity, negative = inhibition: at 28.7 µM (top of the series). In a few lines: (§1)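 Each compound contacts P. falciparum-infected red blood cells for 72 h at 37 C; lysis buffer (Tris, EDTA, saponin, Triton X, SYBR Green I) is added and fluorescence measured next morning; values normalized to controls.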

Another assay deals with 3D7. The description is as above. The conditions noted are these: P. falciparum in erythrocytes, SYBR Green DNA, 72 h; series mostly up to 28.7 µM. In a few lines:
as §1

Another assay deals with 7G8. Described as above. To be noted: P. falciparum in erythrocytes, SYBR Green DNA, 72 h; series mostly up to 28.7 µM. An outline of the steps:
as §1

The next assay has as its system AA1029. The assay is described as above. To be noted: P. falciparum in erythrocytes, SYBR Green DNA, 72 h; series mostly up to 28.7 µM. An outline of the steps:
as §1

The next assay relates to AS120. Described as above. To be noted: P. falciparum in erythrocytes, SYBR Green DNA, 72 h; series mostly up to 28.7 µM. An outline of the steps:
as §1

A further assay concerns ATS189. The assay is described as above. The conditions noted are these: P. falciparum in erythrocytes, SYBR Green DNA, 72 h; series mostly up to 28.7 µM. An outline of the steps:
as §1
Potency means the concentration at half of the fitted maximal effect.

Regarding `CC(C)CCCCCCc1ccc(O)cc1`, the activity, negative = inhibition in assay [1] (parasite line B) is -29%. In addition, the Potency entry in the assay with 3D7 and in the assay with AA1029 was “inactive” in each case. Further, the Potency in the assay with 7G8 was 8.91 µM (active).

For `OC/C=C/c1ccccc1`, in assay [1] (parasite line A), the activity, negative = inhibition is -0.356%. The Potency entry with 3D7, with 7G8, with AA1029, in the assay with AS120 and in the assay with ATS189 was “inactive” in each case.

`c1ccc2c(c1)Sc1ccccc1N2CCN1CCCC1`: the Potency was 11.2 µM (active) in the assay on 3D7; 7.08 µM (active) with 7G8; 7.94 µM (active) with AA1029; 7.08 µM (active) with AS120; 8.91 µM (active) in the assay with ATS189.

`Nc1ccc(N=Nc2ccccc2)c(N)n1`: the Potency in assay [1] (parasite line A) was 10 µM (active). For the same molecule, the Potency result in the assay with 3D7, with 7G8, in the assay on AA1029, in the assay on AS120 and in the assay on ATS189 was “inactive” in each case.

In the case of `CCCC(CCC)C(=O)OC1C[C@H]2CC[C@@H](C1)[N+]2(C)C` (some centres not stated), the Potency in assay [1] (parasite line A) was 5.62 µM (active); in the assay with 7G8 it was 11.2 µM (active); in the assay on AA1029, 11.2 µM (active).

Consider `C[C@H](CCC(=O)O)[C@H]1CC[C@H]2[C@@H]3CC[C@@H]4C[C@H](O)CC[C@]4(C)[C@H]3C[C@H](O)[C@]12C`, for which the activity, negative = inhibition in assay [1] (parasite line A) is 0.235%. For the same molecule, the Potency result in the assay on 3D7, in the assay with 7G8, with AA1029, in the assay on AS120 and in the assay with ATS189 was “inactive” throughout.

As to `N[C@@H](Cc1cc(I)c(Oc2ccc(O)c(I)c2)c(I)c1)C(=O)O`, the activity, negative = inhibition in assay [1] (parasite line A) is -3.92%. The Potency entry in the assay on 3D7 was “inactive”. Further, the Potency with 7G8 was 12.6 µM (active).

As to `CN(C)CCC=C1c2ccccc2C(C)(C)c2ccccc21`, the Potency entry in the assay on 3D7 and in the assay on ATS189 was “inactive” each time. Besides, the Potency in the assay on 7G8 is 7.94 µM (active).

For the molecule `CC(=O)Oc1cccc2c1C(=O)c1c(OC(C)=O)cc(C(=O)O)cc1C2=O`, the activity, negative = inhibition in assay [1] (parasite line B) was -5.47%. Also, the Potency result in the assay with 3D7, with 7G8, with AA1029, in the assay on AS120 and with ATS189 was “inactive” each time.

With `O=C1c2ccccc2C(=O)C1c1ccc(Cl)cc1`, the activity, negative = inhibition in assay [1] (parasite line A) is 10.7%. For the same molecule, the Potency entry in the assay on 3D7, with 7G8, in the assay with AA1029, in the assay on AS120 and with ATS189 was “inactive” in each case.

Consider `CCOC(=O)Cc1ccc(-c2ccccc2)cc1`, for which the activity, negative = inhibition in assay [1] (parasite line A) was 8.04%. The Potency entry with 3D7, in the assay on 7G8, in the assay on AS120 and with ATS189 was “inactive” each time.

With `CN1CCCC(CN2c3ccccc3Sc3ccccc32)C1` (configuration not stated), the Potency entry in the assay on 3D7 was “inactive”. The results for the Potency in the assay on 7G8, in the assay with AA1029 and in the assay on AS120 were 11.2 µM (active), 10 µM (active) and 12.6 µM (active), respectively.

As to `Cn1c(O)c(N=NC(N)=S)c2ccccc21`, the Potency with 7G8 is 12.6 µM (active).

As to `CCCCCCCCCCCCCCCCOCCOCCOCCOCCOCCOCCOCCOCCOCCOCCOCCOCCOCCOCCOCCOCCOCCOCCOCCOCCO`, the Potency is 15.8 µM (active) in assay [1] (parasite line A), 5.62 µM (active) in the assay with 7G8 and 14.1 µM (active) with AS120.

With `CN(C)C(=O)CCSC(SCCC(=O)O)c1cccc(/C=C/c2ccc3ccc(Cl)cc3n2)c1` (configuration not stated), the Potency with 7G8 was 8.91 µM (active); in the assay on AS120, 10 µM (active).

Turning to `COc1ccc2nc(NC(=O)Nc3ccccc3)sc2c1`, in assay [1] (parasite line B), the activity, negative = inhibition is 5.72%. In addition, the Potency in the assay on 7G8 was 10 µM (active). Besides, the Potency result in the assay on AA1029 and in the assay with ATS189 was “inactive” throughout.

On to `NC(N)=NCC1COc2ccccc2O1` (configuration not stated), for which the Potency result in the assay on 3D7, in the assay with AS120 and with ATS189 was “inactive” each time.

On to `O=C1c2ccccc2CN2C(=O)c3ccccc3CN12`, for which the Potency entry in the assay with 3D7, with 7G8, with AA1029, in the assay with AS120 and in the assay with ATS189 was “inactive” in each case.

Take `O=C(Nc1ccc(O)cc1)c1ccccc1O`: the activity, negative = inhibition in assay [1] (parasite line A) was 12.3%. Moreover, the Potency entry in the assay with 3D7, in the assay with AA1029 and in the assay with ATS189 was “inactive” each time.

Take `CC(=O)c1ccc2c(c1)N(CCCN1CCN(CCO)CC1)c1ccccc1S2`: the Potency was 7.08 µM (active) in the assay with 7G8 and 8.91 µM (active) with AA1029.

With `CC[C@H]1OC(=O)[C@H](C)[C@@H](O[C@H]2C[C@@](C)(OC)[C@@H](O)[C@H](C)O2)C(C)[C@@H](O[C@@H]2O[C@H](C)C[C@H](N(C)C)[C@@H]2O)[C@](C)(OC)C[C@@H](C)C(=O)[C@H](C)[C@@H](O)[C@]1(C)O` (some centres not stated), the Potency result in the assay on 7G8, in the assay with AA1029 and in the assay on ATS189 was “inactive” throughout.

With `OC1OC[C@@H](O)[C@H](O)[C@@H]1O` (some centres not stated), the activity, negative = inhibition in assay [1] (parasite line A) is -2.48%. Moreover, the Potency result with 3D7, in the assay on 7G8, in the assay on AA1029, in the assay with AS120 and in the assay on ATS189 was “inactive” throughout.

For `CC(=O)Nc1ccc(NC(=S)NC(=O)c2ccc(C(C)(C)C)cc2)cc1`, the activity, negative = inhibition in assay [1] (parasite line B) is -2.21%. Further, the Potency was 11.2 µM (active) with 3D7 and 8.91 µM (active) in the assay on 7G8. The Potency entry in the assay with AS120 and in the assay with ATS189 was “inactive” each time.

Turning to `CCCCCc1ccc(C)cc1O`, the activity, negative = inhibition in assay [1] (parasite line A) was -9.62%. Moreover, the Potency result with 3D7, in the assay with AA1029, in the assay on AS120 and with ATS189 was “inactive” in each case. In addition, the Potency in the assay with 7G8 was 12.6 µM (active).

Regarding `CC(=O)Nc1c(I)c(C(=O)O)c(I)c(N(C)C(C)=O)c1I`, the activity, negative = inhibition in assay [1] (parasite line B) was -11.8%. The Potency entry in the assay with 3D7, with 7G8, in the assay on AA1029 and in the assay on ATS189 was “inactive” in each case.

In the case of `O=C(OCc1ccccc1)c1cccnc1`, the activity, negative = inhibition in assay [1] (parasite line A) was -26.7%. The Potency entry in the assay with 3D7, in the assay with 7G8, in the assay with AA1029, in the assay with AS120 and with ATS189 was “inactive” each time.
